Out of some 5,500 compounds screened, about 2,000 (36%) were called active. Roughly 18% stayed inconclusive and do not appear here. No stated cut-off is given here; in the data, active means normalized growth mostly below about 0.91 (no sharp cut-off); inconclusive means no clear call, values can overlap the other calls; inactive means mostly above about 0.92. The list shows a part of the results.
Assay: chemical genetic growth profiling, strain panel (AID 1159580);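 further: tested at 20 µM; growth read once vehicle control cultures reached saturation at 30 °C; 1 = growth at the plate median or of vehicle wells; lower values mean less growth of the strain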
Details: growth OD
[1] = S. cerevisiae deletion strains, locus YAR019C, strain CDC15, active compounds read low
[2] = S. cerevisiae deletion strains, locus YBL105C, strain PKC1, active compounds read low
[3] = S. cerevisiae deletion strains, locus YBR135W, strain CKS1, active compounds read low
[4] = S. cerevisiae deletion strains, locus YBR136W, strain MEC1, active compounds read low
[5] = S. cerevisiae deletion strains, locus YBR160W, strain CDC28, active compounds read low
[6] = S. cerevisiae deletion strains, locus YDL017W, strain CDC7, active compounds read low
[7] = S. cerevisiae deletion strains, locus YDL028C, strain MPS1, active compounds read low
[8] = S. cerevisiae deletion strains, locus YDL101C, strain DUN1, active compounds read low
[9] = S. cerevisiae deletion strains, locus YDL108W, strain KIN28, active compounds read low
[10] = S. cerevisiae deletion strains, locus YDL132W, strain cdc53, active compounds read low
[11] = S. cerevisiae deletion strains, locus YDL214C, strain PRR2, active compounds read low
[12] = S. cerevisiae deletion strains, locus YDR052C, strain DBF4, active compounds read low
[13] = S. cerevisiae deletion strains, locus YDR054C, strain cdc34, active compounds read low
[14] = S. cerevisiae deletion strains, locus YDR226W, strain ADK1, active compounds read low
[15] = S. cerevisiae deletion strains, locus YDR477W, strain SNF1, active compounds read low
[16] = S. cerevisiae deletion strains, locus YER123W, strain YCK3, active compounds read low
[17] = S. cerevisiae deletion strains, locus YER133W, strain GLC7, active compounds read low
[18] = S. cerevisiae deletion strains, locus YFL009W, strain cdc4, active compounds read low
[19] = S. cerevisiae deletion strains, locus YFL029C, strain CAK1, active compounds read low
[20] = S. cerevisiae deletion strains, locus YFR003C, strain YPI1, active compounds read low
[21] = S. cerevisiae deletion strains, locus YFR019W, strain FAB1, active compounds read low
[22] = S. cerevisiae deletion strains, locus YFR028C, strain CDC14, active compounds read low
[23] = S. cerevisiae deletion strains, locus YGR040W, strain KSS1, active compounds read low
[24] = S. cerevisiae deletion strains, locus YGR052W, strain FMP48, active compounds read low
[25] = S. cerevisiae deletion strains, locus YGR092W, strain DBF2, active compounds read low
[26] = S. cerevisiae deletion strains, locus YHR030C, strain SLT2, active compounds read low
[27] = S. cerevisiae deletion strains, locus YHR079C, strain IRE1, active compounds read low
[28] = S. cerevisiae deletion strains, locus YHR082C, strain KSP1, active compounds read low
[29] = S. cerevisiae deletion strains, locus YHR205W, strain SCH9, active compounds read low
[30] = S. cerevisiae deletion strains, locus YIL147C, strain SLN1, active compounds read low
[31] = S. cerevisiae deletion strains, locus YJL095W, strain BCK1, active compounds read low
[32] = S. cerevisiae deletion strains, locus YJL128C, strain PBS2, active compounds read low
[33] = S. cerevisiae deletion strains, locus YJL157C, strain FAR1, active compounds read low
[34] = S. cerevisiae deletion strains, locus YJR016C, strain ILV3, active compounds read low
[35] = S. cerevisiae deletion strains, locus YJR066W, strain TOR1 (second series), active compounds read low
[36] = S. cerevisiae deletion strains, locus YJR066W, strain TOR1, active compounds read low
[37] = S. cerevisiae deletion strains, locus YKL048C, strain ELM1, active compounds read low
[38] = S. cerevisiae deletion strains, locus YKL067W, strain YNK1, active compounds read low
[39] = S. cerevisiae deletion strains, locus YKL101W, strain HSL1, active compounds read low
[40] = S. cerevisiae deletion strains, locus YKL193C, strain SDS22, active compounds read low
[41] = S. cerevisiae deletion strains, locus YKL203C, strain TOR2, active compounds read low
[42] = S. cerevisiae deletion strains, locus YLR113W, strain HOG1, active compounds read low
[43] = S. cerevisiae deletion strains, locus YLR133W, strain CKI1, active compounds read low
[44] = S. cerevisiae deletion strains, locus YLR403W, strain SFP1, active compounds read low
[45] = S. cerevisiae deletion strains, locus YML070W, strain DAK1, active compounds read low
[46] = S. cerevisiae deletion strains, locus YMR001C, strain CDC5, active compounds read low
[47] = S. cerevisiae deletion strains, locus YMR205C, strain PFK2 (second series), active compounds read low
[48] = S. cerevisiae deletion strains, locus YMR277W, strain FCP1, active compounds read low
[49] = S. cerevisiae deletion strains, locus YNL006W, strain LST8, active compounds read low
[50] = S. cerevisiae deletion strains, locus YNL020C, strain ARK1, active compounds read low
[51] = S. cerevisiae deletion strains, locus YNL161W, strain CBK1, active compounds read low
[52] = S. cerevisiae deletion strains, locus YNL183C, strain NPR1, active compounds read low
[53] = S. cerevisiae deletion strains, locus YNL207W, strain RIO2, active compounds read low
[54] = S. cerevisiae deletion strains, locus YNL222W, strain SSU72, active compounds read low
[55] = S. cerevisiae deletion strains, locus YNL307C, strain MCK1 (second series), active compounds read low
[56] = S. cerevisiae deletion strains, locus YOL078W, strain AVO1, active compounds read low
[57] = S. cerevisiae deletion strains, locus YOL136C, strain PFK27, active compounds read low
[58] = S. cerevisiae deletion strains, locus YOR061W, strain CKA2, active compounds read low
[59] = S. cerevisiae deletion strains, locus YOR119C, strain RIO1, active compounds read low
[60] = S. cerevisiae deletion strains, locus YOR231W, strain MKK1, active compounds read low
[61] = S. cerevisiae deletion strains, locus YOR329C, strain SCD5, active compounds read low
[62] = S. cerevisiae deletion strains, locus YPL031C, strain PHO85, active compounds read low
[63] = S. cerevisiae deletion strains, locus YPL153C, strain RAD53, active compounds read low
[64] = S. cerevisiae deletion strains, locus YPL204W, strain HRR25, active compounds read low
[65] = S. cerevisiae deletion strains, locus YPL209C, strain IPL1, active compounds read low
[66] = S. cerevisiae deletion strains, locus YPL256C, strain CLN2, active compounds read low
[67] = S. cerevisiae deletion strains, locus YPR025C, strain CCL1, active compounds read low
[68] = S. cerevisiae deletion strains, locus YPR106W, strain ISR1, active compounds read low
[69] = S. cerevisiae deletion strains, locus YPR111W, strain DBF20, active compounds read low
[70] = S. cerevisiae deletion strains, strain NNK1, active compounds read low
[71] = S. cerevisiae deletion strains, strain TSCII, active compounds read low
[72] = S. cerevisiae deletion strains, locus YAL013W, strain DEP1, active compounds read low
[73] = S. cerevisiae deletion strains, locus YBR229C, strain ROT2, active compounds read low
[74] = S. cerevisiae deletion strains, locus YDL134C, strain PPH21, active compounds read low
[75] = S. cerevisiae deletion strains, locus YDR150W, strain NUM1, active compounds read low
[76] = S. cerevisiae deletion strains, locus YEL061C, strain CIN8, active compounds read low
[77] = S. cerevisiae deletion strains, locus YGR078C, strain PAC10, active compounds read low
[78] = S. cerevisiae deletion strains, locus YHR087W, strain rtc3, active compounds read low
[79] = S. cerevisiae deletion strains, locus YJL187C, strain SWE1, active compounds read low
[80] = S. cerevisiae deletion strains, locus YJR043C, strain POL32, active compounds read low
[81] = S. cerevisiae deletion strains, locus YJR075W, strain HOC1, active compounds read low
[82] = S. cerevisiae deletion strains, locus YKL190W, strain CNB1, active compounds read low
[83] = S. cerevisiae deletion strains, locus YLR039C, strain RIC1, active compounds read low
[84] = S. cerevisiae deletion strains, locus YLR058C, strain SHM2 (second series), active compounds read low
[85] = S. cerevisiae deletion strains, locus YLR085C, strain ARP6, active compounds read low
[86] = S. cerevisiae deletion strains, locus YLR262C, strain YPT6, active compounds read low
[87] = S. cerevisiae deletion strains, locus YML094W, strain GIM5, active compounds read low
[88] = S. cerevisiae deletion strains, locus YMR219W, strain ESC1, active compounds read low
[89] = S. cerevisiae deletion strains, locus YMR263W, strain SAP30, active compounds read low
[90] = S. cerevisiae deletion strains, locus YMR307W, strain GAS1, active compounds read low
[91] = S. cerevisiae deletion strains, locus YNL153C, strain GIM3, active compounds read low
[92] = S. cerevisiae deletion strains, locus YNL298W, strain CLA4 (second series), active compounds read low
[93] = S. cerevisiae deletion strains, locus YNL322C, strain KRE1, active compounds read low
[94] = S. cerevisiae deletion strains, locus YNR030W, strain Alg12, active compounds read low
[95] = S. cerevisiae deletion strains, locus YOL006C, strain TOP1, active compounds read low
[96] = S. cerevisiae deletion strains, locus YPL055C, strain LGE1, active compounds read low
[97] = S. cerevisiae deletion strains, locus YPL241C, strain CIN2, active compounds read low
[98] = S. cerevisiae deletion strains, locus YPR135W, strain CTF4, active compounds read low

Measured: normalized growth

O=C(N/N=C\c1cc(Br)ccc1O)c1ccccc1Oc1ccccc1
inactive: [1] 0.963 | [2] 0.976 | [3] 0.981 | [4] 0.963 | [5] 0.973 | [6] 0.969 | [7] 0.96 | [8] 0.97 | [9] 0.971 | [10] 0.966 | [11] 0.932 | [12] 0.97 | [13] 0.968 | [14] 0.972 | [15] 0.943 | [16] 0.879 | [17] 0.955 | [18] 0.964 | [19] 0.953 | [20] 0.969 | [21] 0.953 | [22] 0.965 | [23] 0.942 | [24] 0.954 | [25] 0.914 | [26] 0.854 | [27] 0.885 | [28] 0.924 | [29] 0.838 | [30] 0.949 | [31] 0.846 | [32] 0.928 | [33] 0.955 | [34] 0.979 | [35] 0.901 | [36] 0.953 | [37] 0.915 | [38] 0.923 | [39] 0.89 | [40] 0.972 | [41] 1 | [43] 0.916 | [44] 0.927 | [45] 0.888 | [46] 0.972 | [47] 0.919 | [48] 0.98 | [49] 0.977 | [50] 0.935 | [51] 0.982 | [52] 0.883 | [53] 0.976 | [54] 0.969 | [55] 0.912 | [56] 0.98 | [57] 0.909 | [58] 0.939 | [59] 0.97 | [60] 0.892 | [61] 0.968 | [62] 0.94 | [63] 0.934 | [64] 0.94 | [65] 0.974 | [67] 0.969 | [68] 0.976 | [69] 0.947 | [70] 0.959 | [71] 0.972
active: [42] 0.694 | [66] 0.764

Nc1ccccc1C(=O)N/N=C\c1cc(Br)ccc1O
active: [25] 0.452 | [42] 0.784 | [66] 0.779
inactive: [1] 0.985 | [2] 0.984 | [3] 0.981 | [4] 0.982 | [5] 0.989 | [6] 0.98 | [7] 0.976 | [8] 0.984 | [9] 0.982 | [10] 0.97 | [11] 0.972 | [12] 0.99 | [13] 0.97 | [14] 0.96 | [15] 0.961 | [16] 0.877 | [17] 0.979 | [18] 0.965 | [19] 0.971 | [20] 0.974 | [21] 0.985 | [22] 0.985 | [23] 0.982 | [24] 0.925 | [26] 0.855 | [27] 0.828 | [28] 1.02 | [29] 0.866 | [30] 0.981 | [31] 0.798 | [32] 0.933 | [33] 0.947 | [34] 0.976 | [35] 0.903 | [36] 0.976 | [37] 0.928 | [38] 0.948 | [39] 0.901 | [40] 0.976 | [41] 1.02 | [43] 0.927 | [44] 0.88 | [45] 0.901 | [46] 0.986 | [47] 0.939 | [48] 0.976 | [49] 0.995 | [50] 0.929 | [51] 0.979 | [52] 0.958 | [53] 0.979 | [54] 0.981 | [55] 0.871 | [56] 0.984 | [57] 0.898 | [58] 0.922 | [59] 1.08 | [60] 0.871 | [61] 0.98 | [62] 0.95 | [63] 0.927 | [64] 0.947 | [65] 0.985 | [67] 0.979 | [68] 0.968 | [69] 0.969 | [70] 0.988 | [71] 0.99

O=C(N/N=C\c1c(O)ccc2ccccc12)N/N=C\c1c(O)ccc2ccccc12
inactive: [72] 0.996 | [73] 0.975 | [8] 1.02 | [74] 0.94 | [75] 0.908 | [76] 0.962 | [77] 1.01 | [26] 0.875 | [78] 0.989 | [79] 0.994 | [80] 0.988 | [81] 1.07 | [82] 1.01 | [83] 1.03 | [84] 0.992 | [85] 0.899 | [86] 0.953 | [87] 0.924 | [88] 1.02 | [89] 0.928 | [90] 1.09 | [91] 0.951 | [92] 0.879 | [93] 1.02 | [94] 0.928 | [95] 0.888 | [96] 1.01 | [97] 0.939 | [98] 0.968 | S. cerevisiae strains, strain wild type, active compounds read low 0.994

Nc1ccccc1C(=O)N/N=C\c1cccc2ccccc12
active: [74] 0.813 | [76] 0.85 | [26] 0.461 | [83] 0.734 | [85] 0.615 | [86] 0.803 | [87] 0.831 | [90] 0.526 | [92] 0.807 | [94] 0.875 | [95] 0.535 | [97] 0.819
inactive: [72] 0.994 | [73] 0.977 | [8] 1.01 | [75] 0.971 | [77] 0.993 | [78] 0.992 | [79] 0.994 | [80] 1.01 | [81] 0.979 | [82] 0.944 | [84] 0.991 | [88] 0.989 | [89] 0.992 | [91] 1.01 | [93] 0.992 | [96] 0.973 | [98] 0.66
